Source: PubChem (The Scripps Research Institute Molecular Screening Center)
PAFAH1B3 FP inh: blocks human PAF acetylhydrolase 1B catalytic subunit 3 | Q15102 | recombinant PAFAH1B3, FP-rhodamine probe, fluorescence polarization | inhibition, % at 3.39 µM | 340,000 tested, 0.28% active;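 active = inhibition above the screen-wide average of all tested compounds plus 3 SD, cut at about 25% in these data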;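 note: 0% = enzyme with DMSO only and 100% = wells lacking PAFAH1B3 protein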
PAFAH1B2 inh: blocks human PAF acetylhydrolase 1b catalytic subunit 2; inhibition, % at 3.39 µM; 340,000 tested, 1.2% active; P68402; recombinant PAFAH1B2, FP-rhodamine activity probe, fluorescence polarization;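 active = inhibition above the mean of all tested compounds plus 3 SD, cut at about 24% in these data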;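 note: 0% = enzyme with DMSO and 100% = wells lacking PAFAH1B2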
Target sequence (P68402 whole entry, looked up): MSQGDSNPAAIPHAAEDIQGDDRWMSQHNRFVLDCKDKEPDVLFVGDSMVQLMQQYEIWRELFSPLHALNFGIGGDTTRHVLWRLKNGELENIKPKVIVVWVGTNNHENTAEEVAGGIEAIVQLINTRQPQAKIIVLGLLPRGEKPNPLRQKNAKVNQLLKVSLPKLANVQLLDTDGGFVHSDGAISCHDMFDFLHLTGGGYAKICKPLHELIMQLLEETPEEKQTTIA
PAFAH2 FP inh: inhibitors of human PAFAH2 | Q99487 | recombinant PAFAH2, FP-rhodamine activity probe, fluorescence polarization | 340,000 tested, 0.99% active | inhibition, % at 3.39 µM;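 active = inhibition above the mean over all tested compounds plus 3 SD, cut at about 30% in these data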;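 note: inhibitors block probe labeling of enzyme so polarization drops; 0% = enzyme with DMSO and 100% = wells lacking PAFAH2 protein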
LYPLA2 counter: counter-screen for PME1 inhibitors: inhibitors of human LYPLA2; O95372; recombinant LYPLA2, FP-Rh probe fluorescence polarization; inhibition, % at 5.9 µM; 320,000 tested, 0.38% active;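 active = inhibition above the screen-wide mean plus 3 SD, limit set per campaign, cut at about 26% in these data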;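 note: 0% = LYPLA2 with DMSO and 100% = wells lacking LYPLA2 enzyme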
pPAFAH inh: inhibitors of human plasma PAF acetylhydrolase (pPAFAH); inhibition, % at 3.39 µM; recombinant pPAFAH, FP-rhodamine probe fluorescence polarization; 330,000 tested, 1.5% active; Q13093; AID 463082;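 active = inhibition above the mean inhibition across the screen plus 3 SD, cut at about 25% in these data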;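 note: inhibitors block binding of the rhodamine activity-based probe so polarization drops; 0% = enzyme with DMSO and 100% = wells lacking pPAFAH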
Target sequence (Q13093 whole entry, looked up): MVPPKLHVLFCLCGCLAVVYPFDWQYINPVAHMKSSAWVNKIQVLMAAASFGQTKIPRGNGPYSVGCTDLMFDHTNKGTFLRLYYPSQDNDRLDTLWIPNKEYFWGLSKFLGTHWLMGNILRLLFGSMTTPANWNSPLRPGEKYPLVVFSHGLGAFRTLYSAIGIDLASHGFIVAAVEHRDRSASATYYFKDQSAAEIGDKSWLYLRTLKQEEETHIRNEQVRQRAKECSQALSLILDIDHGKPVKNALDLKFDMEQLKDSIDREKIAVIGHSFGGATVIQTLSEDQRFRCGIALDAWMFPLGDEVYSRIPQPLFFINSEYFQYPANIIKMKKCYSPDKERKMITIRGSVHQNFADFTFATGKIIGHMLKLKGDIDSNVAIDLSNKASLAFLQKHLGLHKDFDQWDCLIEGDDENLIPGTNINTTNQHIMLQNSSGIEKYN
LYPLA1 inh: blocks human lysophospholipase 1, a PME1 counter-screen | O75608 | recombinant LYPLA1, FP-Rh probe fluorescence polarization | inhibition, % at 5.9 µM | 320,000 tested, 0.16% active | AID 2174;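 active = inhibition above the mean of all tested compounds plus 3 SD, set per campaign, cut at about 14% in these data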;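 note: inhibitors block serine hydrolase probe labeling of LYPLA1 so polarization falls; 0% = enzyme with DMSO and 100% = wells lacking LYPLA1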
* marks the source's active call; other numbers are inactive results. The list is not random: actives were taken first. Their share in the collection is about 2.9%.

Results for Cc1ccc(C2C(C#N)=C(N)Oc3cc(N)ccc32)cc1 (stereo unspecified) ?
PAFAH1B3 FP inh: -2; PAFAH1B2 inh: 5; PAFAH2 FP inh: -1; LYPLA2 counter: -5; pPAFAH inh: 27*; LYPLA1 inh: -5

How did CC(=O)Nc1ccc(NC(=O)CCn2c(=O)oc3ccccc32)cc1 do in these assays?
PAFAH1B3 FP inh: -1; PAFAH1B2 inh: 12; PAFAH2 FP inh: 10; LYPLA2 counter: -6; pPAFAH inh: 26*; LYPLA1 inh: 0

How did N#CC1=C(N)NC(SCc2ccc(F)cc2)=C(C#N)C12CCCCC2 do in these assays?
PAFAH1B3 FP inh: -6; PAFAH1B2 inh: 28*; PAFAH2 FP inh: 5; LYPLA2 counter: 6; pPAFAH inh: 0; LYPLA1 inh: -2

What do the screens show for `O=C(NCC(c1ccco1)N1CCCCC1)c1ccc(COc2ccc(Cl)cc2)cc1` (stereo unspecified)?
PAFAH1B3 FP inh: 6; PAFAH1B2 inh: 31*; PAFAH2 FP inh: -4

Results for CC(C)C(c1nnnn1Cc1ccco1)N1CCN(c2nc3ccccc3s2)CC1 (stereo unspecified) ?
PAFAH1B3 FP inh: 3; PAFAH1B2 inh: -4; PAFAH2 FP inh: 0; LYPLA2 counter: -5; pPAFAH inh: 5; LYPLA1 inh: -5

What do the screens show for `NC(=O)c1ccc(NC(=O)COC(=O)C2CC3C=CC2C3)cc1` (stereo unspecified)?
PAFAH1B3 FP inh: 0; PAFAH1B2 inh: 4; PAFAH2 FP inh: -7; pPAFAH inh: 1

What do the screens show for `O=C(NNc1c2ccccc2nc2ccccc12)c1ccc(O)cc1`?
PAFAH1B3 FP inh: 5; PAFAH1B2 inh: 6; PAFAH2 FP inh: 9; LYPLA2 counter: 1; pPAFAH inh: 16; LYPLA1 inh: -1

What do the screens show for `O=C1CCC(C(=O)NCCN2C(=O)S/C(=C\c3cccnc3)C2=O)=NN1`?
PAFAH1B3 FP inh: 5; PAFAH1B2 inh: 2; PAFAH2 FP inh: -3; LYPLA2 counter: 13; pPAFAH inh: 8; LYPLA1 inh: 8

How did CCCCOC(=O)c1ccc(NS(=O)(=O)c2cc(-c3nnnn3CC)ccc2OC)cc1 do in these assays?
PAFAH1B3 FP inh: 9; PAFAH1B2 inh: 6; PAFAH2 FP inh: 0; LYPLA2 counter: -2; pPAFAH inh: 28*; LYPLA1 inh: -2

Results for COC/C=C/C1=CC2=CC(=O)C(C)(O)C(=O)C2=CO1 (stereo unspecified) ?
LYPLA2 counter: 2; pPAFAH inh: 48*; LYPLA1 inh: -3

How did CCN1CCN(S(=O)(=O)c2ccc(Cl)c(C(=O)NC3CCCCC3)c2)CC1 do in these assays?
PAFAH1B3 FP inh: 5; PAFAH1B2 inh: 28*; PAFAH2 FP inh: -1; LYPLA2 counter: -2; pPAFAH inh: 1; LYPLA1 inh: -1

What do the screens show for `COc1ccc(NC(=O)CCCC(=O)c2ccccc2)c(OC)c1`?
PAFAH1B3 FP inh: 3; PAFAH1B2 inh: 5; PAFAH2 FP inh: -4; LYPLA2 counter: 4; pPAFAH inh: 4; LYPLA1 inh: 1

Results for COC/C=C/C1=CC2=CC(=O)C(C)(OC(=O)C3CCCC3)C(=O)C2=CO1 (stereo unspecified) ?
PAFAH1B3 FP inh: 6; PAFAH1B2 inh: -5; PAFAH2 FP inh: 16; LYPLA2 counter: -3; pPAFAH inh: 24; LYPLA1 inh: -1

Results for O=c1oc(-c2ccccc2[N+](=O)[O-])nc2ccccc12 ?
PAFAH1B3 FP inh: 3; PAFAH1B2 inh: -2; PAFAH2 FP inh: 45*; LYPLA2 counter: -2; pPAFAH inh: 0; LYPLA1 inh: -7

Results for O=C(NCCCO)C(=O)NCCc1ccc(Cl)cc1 ?
PAFAH1B3 FP inh: 6; PAFAH1B2 inh: 28*; PAFAH2 FP inh: 1; LYPLA2 counter: -9; pPAFAH inh: 2; LYPLA1 inh: -4

What do the screens show for `O=c1ccc2cc3c([nH]c4ccc(Br)cc43)oc-2c1O`?
PAFAH1B3 FP inh: 45*; PAFAH1B2 inh: 42*; PAFAH2 FP inh: 52*; LYPLA2 counter: 9; pPAFAH inh: 79*; LYPLA1 inh: 2

How did Cc1ccc(NS(=O)(=O)c2cc(C(=O)NCCSc3ccc(C)cc3)ccc2C)cc1 do in these assays?
PAFAH1B3 FP inh: -16; PAFAH1B2 inh: 15; PAFAH2 FP inh: -36; LYPLA2 counter: -67; pPAFAH inh: 14; LYPLA1 inh: -34

Results for Cc1ccc(NC(=O)C2Cc3ccccc3C(=O)O2)cc1 (stereo unspecified) ?
PAFAH1B3 FP inh: 5; PAFAH1B2 inh: 1; PAFAH2 FP inh: 10; LYPLA2 counter: 4; pPAFAH inh: 8; LYPLA1 inh: 4

Results for COc1ccc(CCNC(=O)c2nnc(Cc3c(F)cccc3Cl)o2)cc1OC ?
PAFAH1B3 FP inh: 3; PAFAH1B2 inh: 4; PAFAH2 FP inh: 6; LYPLA2 counter: 4; pPAFAH inh: 3; LYPLA1 inh: 4

Results for O=C(O)CC/C(=C\c1ccc(N2CCOCC2)c([N+](=O)[O-])c1)c1nc2ccccc2s1 ?
PAFAH1B3 FP inh: 0; PAFAH1B2 inh: 92*; PAFAH2 FP inh: 2

How did N#Cc1c(Cl)cccc1Oc1ccc(S(=O)(=O)Nc2ccccc2)cc1 do in these assays?
LYPLA2 counter: -18; pPAFAH inh: 26*; LYPLA1 inh: -6

What do the screens show for `COC(=O)c1c[nH]n2c(=O)c(Cl)c(C)nc12`?
PAFAH1B3 FP inh: -3; PAFAH1B2 inh: 3; PAFAH2 FP inh: -4; LYPLA2 counter: -9; pPAFAH inh: -1; LYPLA1 inh: -2

What do the screens show for `Cc1occc1-c1nnc(SCc2nc3ccccc3c(=O)n2CC#N)n1C`?
PAFAH1B3 FP inh: 5; PAFAH1B2 inh: 6; PAFAH2 FP inh: -4; LYPLA2 counter: -3; pPAFAH inh: 8; LYPLA1 inh: -3

Results for CCn1nnnc1SCCSc1nnnn1CC ?
PAFAH1B3 FP inh: -3; PAFAH1B2 inh: -2; PAFAH2 FP inh: -4; LYPLA2 counter: 0; pPAFAH inh: 0; LYPLA1 inh: -3

What do the screens show for `CCCCCCc1ccc(-c2ncc(N)cn2)cc1`?
PAFAH1B3 FP inh: 10; PAFAH1B2 inh: 18; PAFAH2 FP inh: 5; LYPLA2 counter: 2; pPAFAH inh: 15; LYPLA1 inh: 1

How did Cc1ccccc1-c1nc2sc(-c3ccccc3)cc2c(=O)o1 do in these assays?
PAFAH1B3 FP inh: -3; PAFAH1B2 inh: 0; PAFAH2 FP inh: 66*; LYPLA2 counter: 2; pPAFAH inh: 10; LYPLA1 inh: -3

How did Cc1cccc(OCCn2cc(/C=N/NC(=O)c3ccncc3)c3ccccc32)c1 do in these assays?
PAFAH1B3 FP inh: 23; PAFAH1B2 inh: 7; PAFAH2 FP inh: -15; LYPLA2 counter: 7; pPAFAH inh: 28*; LYPLA1 inh: 3

What do the screens show for `N/C(=N\OC(=O)CCCc1ccccc1)c1cccc([N+](=O)[O-])c1`?
PAFAH1B3 FP inh: 4; PAFAH1B2 inh: 26*; PAFAH2 FP inh: -4; LYPLA2 counter: 4; pPAFAH inh: 1; LYPLA1 inh: -6

Results for Cc1ccc(S(=O)(=O)c2ccc(Cl)cc2)cc1S(=O)(=O)N1CCN(C)CC1 ?
PAFAH1B3 FP inh: 4; PAFAH1B2 inh: 26*; PAFAH2 FP inh: -1; LYPLA2 counter: -2; pPAFAH inh: 6; LYPLA1 inh: -4

Results for O=C1CC(N2CCN(c3ccccn3)CC2)C(=O)N1c1ccc(F)cc1 (stereo unspecified) ?
LYPLA2 counter: -4; pPAFAH inh: -3; LYPLA1 inh: -2
